40 molecules from PubChem BioAssay (NCATS) can be followed below.

Records with an inconclusive call do not appear. A call without a number means that no potency is given here. Active and inactive are the calls of the source. Calls come from the whole dose curve; as a rule, active = well fitted inhibition curve with a large enough effect; inconclusive = small, poorly fitted or top-dose-only effect; inactive = flat fitted curve, though single readings scatter.

Chain of Phospholipid hydroperoxide glutathione peroxidase GPX4 (Homo sapiens) (P36969 whole entry, looked up): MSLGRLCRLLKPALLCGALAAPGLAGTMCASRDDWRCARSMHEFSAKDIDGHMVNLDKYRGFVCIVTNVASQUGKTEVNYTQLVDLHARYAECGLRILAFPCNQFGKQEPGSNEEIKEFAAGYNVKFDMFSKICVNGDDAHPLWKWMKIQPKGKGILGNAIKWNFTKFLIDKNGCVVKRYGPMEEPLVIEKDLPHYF

The assay concerns the target Phospholipid hydroperoxide glutathione peroxidase GPX4 (Homo sapiens) (UniProt P36969). Put plainly: Primary qHTS Assay for Inhibitors of Recombinant Selenoprotein Glutathione Peroxidase 4 (GPX4) (AID 1845192). Note: nearly all actives have a fitted effect of over 65% in size. The settings on record: recombinant GPX4, GR-coupled NADPH fluorescence, 15 min; series mostly up to 50 µM. The text has this: Assay Provider: Elias S.J. Arner MD PhD.
Department of Medical Biochemistry and Biophysics
Karolinska Institutet, Solna, Stockholm, Sweden
Selenoprotein glutathione peroxidases (GPX), like the ubiquitously expressed GPX1 and the ferroptosis modulator GPX4, enact their antioxidant activities by reducing hydroperoxides using glutathione. […] GPX1 and GPX4 inhibitors have thus shown promise as anti-cancer agents. Existing inhibitors are often promiscuous, or modulate GPX activity only indirectly, so novel direct inhibitors identified through screening against GPX1 and GPX4 could be valuable. Here, we developed optimized glutathione reductase (GR)-coupled GPX assays for the biochemical high-throughput screen (HTS) of almost 12,000 compounds with known mechanisms of action. Initial hits were triaged using a GR counter-screen, assessed for isoform specificity using a separate GPX2 assay, and were assessed for general selenocysteine-targeting activity using a thioredoxin reductase (TXNRD1) assay. With this suite of assays, we identified novel GPX1/GPX2- and GPX4-specific inhibitors and can here present a validated pipeline for future discovery research for selenoprotein-targeting agents.
SEQUENCE No. (e.g., 1, 2, 3, etc.); […] (e.g., Cells, Incubation, Reagent, etc.); VALUE; DESCRIPTION.
1; Reagent 1; 3 uL; 333.33 nM GPx4 enzyme or no enzyme control in 1536-well, black, solid Greiner assay plate.
2; Compound; 25 nL; Kalypsis pin tool (Wako USA) equipped with a 1536-well pin head.
3; Incubation; 30 min; room temperature.
4; Reagent 2; 1 uL; 500 nM GR, 5 mM GSH, 2.5 mM NADPH solution
5; Reagent 3; 1 uL; 2.5 mM CHP in 50% EtOH.
6; Detection; Fluorescence; ViewLux microplate reader, excitation 340 nm and emission 450 nm.
7; Incubation; 15 min; room temperature.
8; Detection; Fluorescence; ViewLux microplate reader, excitation 340 nm and emission 450 nm.
NOTES (numbers refer to Sequence numbers above)
1. 3 µL of 333.33 nM GPX4 and 0.016% BSA in assay buffer (50 mM Tris-HCl, 2 mM EDTA (pH 7.5), 150 mM NaCl) was added to columns 3-48 of 1536-well plates using a BioRAPTR Flying Reagent Dispenser (Let's Go Robotics (LGR), Carlsbad, CA). A no-enzyme control (0.01% BSA in TES assay buffer) was added to columns 1-2.
2. 25 nL, library and DMSO controls were added to each well with a pin tool (Kalypsys).
3. The assay plates were incubated for 30 minutes at room temperature.
4. 1 µL of master mix (500 nM glutathione reductase (GR), 5 mM reduced glutathione (GSH), 2.5 mM NADPH in assay buffer) was added.
5. 1 µL of cumene hydroperoxide (CHP) ([2.5 mM] in 50% EtOH) was then added within 5 minutes to initiate the reaction. Final concentrations were: 200 nM GPX4, 1 mM GSH, 0.5 mM CHP, 0.5 mM NADPH, 100 nM GR, 0.01% BSA.
6. Initial fluorescence readout (t=0) at 340/450 nm was measured using a ViewLux multimodal detector (PerkinElmer, Waltham, MA).
8. Endpoint fluorescence readout (t=15) at 340/450 nm was measured 15 min after room temperature incubation.
In general terms: In qHTS, concentration-response curves come from the screen itself.
For the molecule `C=C(C)C(=O)O[C@H]1C[C@@](C)(OC(C)=O)[C@@]2(O)CC[C@@](C)(O)[C@H](OC(C)=O)[C@@]23OC(=O)C(COC)=C13`, the Potency entry was “inactive”.

As to `CC1CCC2(C(=O)OC3OC(CO)C(O)C(O)C3O)CCC3(C(=O)O)C(=CCC4C5(C)CCC(OC6OC(C)C(O)C(O)C6O)C(C)(C)C5CCC43C)C2C1C` (stereo not given), the Potency result was “inactive”.

Regarding `CCOC(=O)[C@H]1O[C@@H]1C(=O)N[C@@H](CC(C)C)C(=O)NCCC(C)C`, the Potency result is “inactive”.

Take `CC(=O)O[C@@H]1[C@H](O[C@@H]2OC[C@](O)(CO)[C@H]2O)[C@@H](O[C@@H]2O[C@@H](C)[C@H](O)[C@@H](O)[C@H]2O)[C@H](OC(=O)[C@]23CCC(C)(C)C[C@H]2C2=CCC4[C@@]5(C)C[C@H](O)[C@H](O[C@@H]6O[C@H](C(=O)O)[C@@H](O)[C@H](O)[C@H]6O)[C@@](C)(C(=O)O)C5CC[C@@]4(C)[C@]2(C)CC3)O[C@@H]1C` (stereo not given in full): the Potency result is “inactive”.

On to `COc1cc(O[C@@H]2O[C@H](CO)[C@@H](O)[C@H](O)[C@H]2O)c(CCC(=O)OC[C@H]2O[C@@H](Oc3cc(OC)c(C4OC(=O)C(C)(O)C4O)cc3CCC(=O)O)[C@H](O)[C@@H](O)[C@@H]2O)cc1C1OC(=O)C(C)(O)C1O` (stereo not given in full), for which the Potency entry was “inactive”.

Consider `CC1(C)CCCC2(C)C(CO)C3CCC2C31` (stereo not given), for which the Potency entry was “inactive”.

For `CC1(C)C[C@H]2C3=CCC4[C@@]5(C)CC[C@H](O[C@H]6O[C@H](C(=O)O)[C@@H](O)[C@H](O)[C@H]6O[C@H]6O[C@H](CO)[C@@H](O)[C@H](O)[C@H]6O[C@@H]6O[C@H](CO)[C@@H](O)[C@H](O)[C@H]6O)[C@](C)(CO)C5CC[C@@]4(C)[C@]3(C)CC[C@@]2(C)[C@H](O[C@@H]2OC[C@H](O)[C@H](OC3O[C@H](CO)[C@@H](O)[C@H](O)[C@H]3O)[C@H]2O)[C@@H]1O` (stereo not given in full), the outcome is “inactive [at 9.73 µM]”.

Turning to `C[C@@H]1O[C@@H](O[C@@H]2[C@@H](O)[C@H](O[C@@H]3[C@@H](O)[C@@H](O)[C@H](O[C@H]4[C@H](OC(=O)[C@]56CCC(C)(C)C[C@H]5C5=CCC7[C@@]8(C)C[C@H](O)[C@H](O[C@@H]9O[C@@H](C)[C@H](O)[C@@H](O)[C@H]9O)[C@@](C)(CO)C8CC[C@@]7(C)[C@]5(C)C[C@H]6O)O[C@H](C)[C@H](O)[C@@H]4O)O[C@H]3C)OC[C@H]2O)[C@H](O)[C@H](O)[C@H]1O` (stereo not given in full), the activity change, negative = inhibition was 0.486% [at 9.73 µM] (inactive).

As for `C[C@@H]1C/C=C/C=C\C=C\C=C\[C@H](O[C@@H]2O[C@H](C)[C@@H](O)[C@H](N)[C@@H]2O)C[C@@H]2O[C@](O)(C[C@@H](O)C[C@H]3O[C@@H]3/C=C/C(=O)O1)C[C@H](O)[C@H]2C(=O)O`, the Potency result was “inactive”.

Turning to `CC(=C/C(=O)O)/C=C/[C@]1(O)[C@@]2(C)CO[C@]1(C)C[C@H](O[C@@H]1O[C@H](CO)[C@@H](O)[C@H](O)[C@H]1O)C2`, the Potency entry is “inactive”.

In the case of `CC/C=C\C[C@H]1C(=O)C=C[C@@H]1CCCCCCCC(=O)O`, the Potency entry was “inactive”.

On to `CC1(C)CC(=O)N(CCCCN2CCN(c3ncccn3)CC2)C(=O)C1`, for which the Potency entry is “inactive”.

Consider `C[C@@H]1O[C@@H](O[C@H]2[C@H](O[C@H]3[C@H](O[C@H]4CC[C@@]5(C)C(CC[C@]6(C)C5CC=C5[C@@H]7CC(C)(C(=O)O)C[C@@H](O)[C@]7(C)CC[C@]56C)[C@@]4(C)CO)O[C@H](C(=O)O)[C@@H](O)[C@@H]3O)O[C@H](CO)[C@H](O)[C@@H]2O)[C@H](O)[C@H](O)[C@H]1O` (stereo not given in full), for which the Potency entry is “inactive”.

On to `CN1CCC(c2c[nH]c3ccc(NC(=O)c4ccc(F)cc4)cc23)CC1`, for which the Potency result is “inactive”.

In the case of `C=C1[C@@H]2CC[C@@]3(C)[C@H](c4ccoc4)OC(=O)C[C@]13O[C@H]1CC(=O)C(C)(C)[C@H](CC(=O)OC)[C@]12C`, the Potency result is “inactive”.

For `COC1=CC(=O)O[C@@H](/C=C/c2ccccc2)[C@@H]1O`, the Potency result was “inactive”.

With `CC(=O)C1CCC2(C)C3=C(CCC12C)C1(C)CCC(=O)C(C)(C)C1CC3` (stereo not given), the Potency result was “inactive”.

Turning to `CC(=O)O[C@@H]1[C@@H](OC(=O)/C=C/c2ccccc2)[C@H](C)O[C@@H](O[C@H]2[C@@H]3C=CO[C@@H](O[C@@H]4O[C@H](CO)[C@@H](O)[C@H](O)[C@H]4O)[C@@H]3[C@@]3(CO)O[C@@H]23)[C@@H]1OC(C)=O`, the Potency entry was “inactive”.

For the molecule `O=C(O[C@H]1[C@@H]2C=CO[C@@H](O[C@@H]3O[C@H](CO)[C@@H](O)[C@H](O)[C@H]3O)[C@@H]2[C@@]2(CO)O[C@@H]12)c1ccc(O)cc1`, the Potency entry is “inactive”.

With `COC1CC(=O)C23C(=O)NC(CC(C)C)C2C(C)C(C)=CC3/C=C(\C)CCC1O` (stereo not given), the Potency result is “inactive”.

`C/C=C(\C)C(=O)O[C@H]1[C@@H](O[C@]2(COC(=O)CC(C)C)O[C@H](COC(=O)C(C)C)[C@@H](OC(C)=O)[C@@H]2O)O[C@H](COC(C)=O)[C@@H](O)[C@@H]1O`: the Potency result was “inactive”.

As to `C=C(C(=O)O)[C@@H]1CC=C2CCC[C@H](C)[C@@]2(C)C1`, the Potency result was “inactive”.

On to `COc1c(C)c(OCC=C(C)C)cc2c1C(=O)NC2=O`, for which the Potency entry was “inactive”.

Regarding `C=C1CCC(OC(C)=O)C2(C)CC3(O)OC(=O)C(C)=C3CC12` (stereo not given), the Potency result is “inactive”.

As to `COc1ccccc1CC(C(=O)O)N(C)C(=O)c1ccccc1` (stereo not given), the Potency result was “inactive”.

Consider `CCCCCCc1cccc(NC(=O)[C@H](N)CCP(=O)(O)O)c1`, for which the Potency entry was “inactive”.

As to `CC1(C)OC(=O)C(OCC2CC2)=C1c1ccc(S(C)(=O)=O)cc1`, the Potency result was “inactive”.

With `CC(/C=C/C1(O)C(C)(C)CC(O)CC1(C)O)OC1OC(CO)C(O)C(O)C1O` (stereo not given), the Potency result is “inactive”.

As for `CO[C@@H]1CC[C@H](OC[C@]2(COC(=O)c3ccc(C)[nH]3)[C@H](OC(C)=O)CC[C@@]3(C)[C@@H]4CC=C(C)[C@@H](C5=C(O)C(=O)OC5O)[C@]4(C)CC[C@@H]32)O[C@H]1C` (stereo not given in full), the Potency entry was “inactive”.

For the molecule `C[C@@H]1O[C@@H](O[C@H]2[C@H](O[C@H]3[C@H](O[C@H]4CC[C@@]5(CO)C(CC[C@]6(C)C5CC=C5C7CC(C)(C)C[C@@H](O)[C@]7(C)CC[C@]56C)C4(C)C)O[C@H](C(=O)O)[C@@H](O)[C@@H]3O)OC[C@@H](O)[C@@H]2O)[C@H](O)[C@H](O)[C@H]1O` (stereo not given in full), the Potency entry was “inactive”.

With `C/C=C1/[C@H](O[C@@H]2O[C@H](CO)[C@@H](O)[C@H](O)[C@H]2O)OC=C(C(=O)OC)[C@H]1CC(=O)O[C@@H]1O[C@H](CO)[C@@H](O)[C@H](O)[C@H]1O`, the Potency result is “inactive”.

For the molecule `C=C1CC23CC1(O)CCC2C1=CC2OC(=O)C(C)(C2O)C1C3C(=O)O` (stereo not given), the Potency entry was “inactive”.

For `CCNC(=O)CCC/C=C\C[C@@H]1[C@@H](/C=C/C(O)CCc2ccccc2)[C@@H](O)C[C@@H]1O` (stereo not given in full), the Potency entry was “inactive”.

Regarding `NS(=O)(=O)OC[C@@H]1C[C@@H](n2ccc3c(N[C@H]4CCc5ccccc54)ncnc32)C[C@@H]1O`, the Potency result is “inactive”.

With `COC(=O)[C@@]1(C)CC[C@]2(C(=O)O[C@@H]3O[C@H](CO)[C@@H](O)[C@H](O)[C@H]3O)CC[C@]3(C)C(=CCC4[C@@]5(C)CC[C@H](O[C@@H]6O[C@H](C(=O)O)[C@@H](O)[C@H](O)[C@H]6O)C(C)(C)C5CC[C@]43C)[C@@H]2C1` (stereo not given in full), the Potency entry was “inactive”.

On to `C[C@@H]1C(=O)O[C@H]2[C@H]1CC[C@@]1(C)C(=O)C=C[C@](C)(O)[C@H]21`, for which the Potency result was “inactive”.

As to `CC1CCC2C(C)(C)C(O)CCC2(C)C12Cc1c(O)cc3c(c1O2)CN=C3N` (stereo not given), the Potency entry was “inactive”.

With `CC(=O)Oc1c(C)cc(OCC(O)CNC(C)C)c(C)c1C` (stereo not given), the Potency result is “inactive”.

Turning to `OC[C@H]1O[C@@H](Oc2cc(O)cc(/C=C/c3ccc(O)cc3)c2)[C@H](O)[C@@H](O)[C@@H]1O`, the Potency result was “inactive”.

With `COCCN(C)Cc1ccc2nc3sc(C(=O)N(C)C4CCCCC4)cn3c2c1`, the Potency result was “inactive”.
